Test results published in PubChem BioAssay (NCI).
“And” between values parts separate entries of the source, which are not always exact repeats. Identical values can stand only once. The panel holds about 83,000 compounds, 20% with a hit somewhere; the sample as a whole holds those more often.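 Each cell line was grown in a 96-well plate and treated with one concentration of compound for 48 hours. Values below 10 were considered active.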 The source made the active and inactive calls.

These compounds were tested on UACC-62 melanoma (assay: NCI-60 one-dose screen, 48 h (100 = growth as untreated, 0 = no growth, -100 = all killed)). Conditions: 10 µM unless noted.

| Structure (SMILES) | growth |
| --- | --- |
| O=C(/C=C/c1ccccc1)CCC1C(=O)c2ccccc2C1=O | 41.6% [100 µM] (inactive) and 19.1% [100 µM] (inactive) |
| C=CCO/N=C/c1cc(NC(=S)c2ccoc2C)ccc1Cl | -98.8% [100 µM] (active) and -100% [100 µM] (active) |
| CCOc1cc2c(cc1O)/C(=N\OC)C[C@@H]1[C@@H]2CC[C@]2(C)[C@@H](O)CC[C@@H]12 | -31.9% [100 µM] (active) and -75.8% [100 µM] (active) |
| CC1OC(OC2C(OC3CCC4(C)C(CCC5(C)C4CC=C4C6CC(C)(C)CCC6(C(=O)O)CCC45C)C3(C)CO)OCC(O)C2O)C(O)C(O)C1O (stereo not drawn) | -94% [100 µM] (active) and -96.7% [100 µM] (active) |
| COc1ccc2c(c1)C(OC)C1c3c(cc4c(c3-2)OCO4)CCN1C (stereo not drawn) | -93.1% [100 µM] (active) and -89.5% [100 µM] (active) |
| C=C(C)C1CC2(C)C(C)CC(O)CC2C(OC(=O)C=C(C)C)C1O (stereo not drawn) | 9.73% [100 µM] (active) and 41.9% [100 µM] (inactive) |
| CC1(C)CCC[C@]2(C)[C@@H](C=O)C(C=O)=CC[C@@H]12 | -87.9% [100 µM] (active) and 4.13% [100 µM] (active) |
| CN1CCc2cc3c(c4c2C1C(O)c1ccccc1-4)OCO3 (stereo not drawn) | -88.3% [100 µM] (active) and -88.4% [100 µM] (active) |
| Cc1c2c(c(C)c3c[n+](C)ccc13)Oc1ccccc1O2 | -77.7% [100 µM] (active) and -100% [100 µM] (active) |
| COc1c(/C=C/C=O)cc2c(c1OC)OCO2 | -90.2% [100 µM] (active) and -97.4% [100 µM] (active) |
| O=C(CCc1ccccc1)ON1C(=S)NC(c2ccccc2)(c2ccccc2)C1=S | -47.5% [100 µM] (active) and -5.8% [100 µM] (active) |
| COc1ccc(Nc2nc3ccc(C(F)(F)F)cc3nc2C(=O)O)cc1 | -46.2% [100 µM] (active) and -91.5% [100 µM] (active) |
| CC1=CC[C@@H]2[C@@H](CC[C@@]2(C)O)C(C)(C)[C@H]1CC[C@@H]1[C@@]2(C)CC[C@@H](O)C(C)(C)O[C@@H]2CC[C@]1(C)O | -81.4% [100 µM] (active) and -96.9% [100 µM] (active) |
| C=c1c2ccccc2oc2nc3[nH]c(N)c(C#N)c(N)c3c(=N)c12 | 44.5% [100 µM] (inactive) and 0.738% [100 µM] (active) |
| C=C(CO)C(=O)OC1CC(=C)C2CC(O)C(C)C2C2OC(=O)C(=C)C12 (stereo not drawn) | 60.1% [100 µM] (inactive) and -100% [100 µM] (active) |
| CCOc1ccc(NC(=O)/C(=N\N)C(C(=O)OC)c2nc3ccc(Cl)cc3[nH]c2=O)cc1 (stereo not drawn) | 79.7% [100 µM] (inactive) and 57.3% [100 µM] (inactive) |
| C=C1C(=O)C2=CC1CCC(=O)C1(C)CCC(OC(C)=O)C(C)(C)C1CC2O (stereo not drawn) | -95.4% [100 µM] (active) and -100% [100 µM] (active) |
| Cc1ccc(/C=N/Nc2cc(C)c3cccc(C)c3n2)s1 | -91.7% [100 µM] (active) and -100% [100 µM] (active) |
| CCOC(=O)C1C(C(C)C)C2(C#N)C(=N)OC1(C)C2(C#N)C#N (stereo not drawn) | -51.6% [100 µM] (active) and -86.9% [100 µM] (active) |
| COC(=O)[C@]1(C)CCC[C@@]2(C)[C@@H]3C[C@@H]4[C@H]5C[C@@]3(CC[C@@H]21)C[C@@]45C | -98.2% [100 µM] (active) and -85.1% [100 µM] (active) |
| CCOC(=O)COc1cc(-c2ccccc2F)nc2cc3c(cc12)OCO3 | 69.3% [100 µM] (inactive) and 35.8% [100 µM] (inactive) |
| CC1=CC[C@@H]2[C@@H](CC[C@@]2(C)O)C(C)(C)[C@H]1CC[C@@H]1[C@@]2(C)CCC(=O)C(C)(C)O[C@@H]2CC[C@]1(C)O | -76.1% [100 µM] (active) and -100% [100 µM] (active) |
| CC1(C=O)CCC23COC4(CCC5C6(C)CCC(OC7OCC(OC8OC(CO)C(O)C(OC9OC(CO)C(O)C(O)C9O)C8OC8OCC(O)C(O)C8O)C(O)C7OC7OC(CO)C(O)C(O)C7O)C(C)(C)C6CCC5(C)C4(C)CC2O)C3C1 (stereo not drawn) | -69% [100 µM] (active) and -57.3% [100 µM] (active) |
